Measurements from PubChem BioAssay (EPA / NIEHS).
Results filed as inconclusive are left out. Calls of active or inactive are those of the source. The calls were made as follows, unless noted: active = hit-call score of the fitted dose curve at least 0.9, where 1 is the maximum; inactive = score below 0.9.

Columns and labels:
[1] = ACEA_ER_80hr: ACEA Biosciences xCELLigence Real-Time Cell Analysis on Estrogen Receptor Agonism for Proliferation (AID 2282667; active = hit-call score of the fitted dose curve at least 0.9, where 1 is the maximum); details: T47D proliferation, impedance (xCELLigence), 80 h
In short: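 Real-time electrical impedance tracked growth of the human breast line T47D, with the 80 h post-dosing value used. Dosing spanned eight 1:4 steps down from a 100 uM final top concentration, run in duplicate.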

[2] = APR_HepG2_CellCycleArrest_24hr: Apredica 24-hour HepG2 Assay for Cell Cycle Arrest (AID 2282905); details: imaging, actives raise or lower the signal;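 also: cell cycle arrest scored as ratio of 2N to 4N nuclear DNA content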
In short: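 Cell cycle arrest is scored from nuclear DNA content measured by high-content imaging of Hoechst 33342-stained HepG2 cells following 24-hour treatment at ten concentrations up to 200 uM, with DMSO as baseline.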

[3] = APR_HepG2_NuclearSize_24hr: Apredica 24-hour HepG2 Assay for Nuclear Size (AID 2282907); details: high-content imaging, actives raise or lower the signal
In short: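 Compounds in DMSO (final 0.5%) were added to human HepG2 hepatoma cells at ten concentrations up to 200 uM for 24 hr. Fixed nuclei were stained with Hoechst 33342, and nuclear diameter was quantified from automated images.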

[4] = APR_HepG2_CellLoss_24hr: Apredica 24-hour HepG2 Assay for Cell Loss (AID 2282908); details: high-content imaging;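 as to AC50: fit in both directions so a hit may be cell loss or gain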
In short: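 Cell number is quantified by fluorescence imaging of Hoechst 33342-stained nuclei following dosing at 0.39–200 uM in 0.5% DMSO. Curves are fitted in both directions from the DMSO baseline.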

[5] = APR_HepG2_MicrotubuleCSK_24hr: Apredica 24-hour HepG2 Assay for Microtubule CSK Stabilty (AID 2282909); details: HepG2 microtubule cytoskeleton imaging, actives raise or lower the signal
In short: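 Steps: dose HepG2 for 24 h (0.39–200 uM, 0.5% DMSO); fix 30 min in 3.7% formaldehyde at room temperature; permeabilize; stain alpha-tubulin 60 min; image microtubule cytoskeleton at 20x. Signal change fitted in both directions relative to DMSO.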

[6] = APR_HepG2_MitoticArrest_24hr: Apredica 24-hour HepG2 Assay for Mitotic Arrest (AID 2282910); details: high-content imaging, actives raise or lower the signal
In short: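 Compounds are dosed onto HepG2 cells across ten concentrations up to 200 uM for 24 hr. Cells are then fixed in 3.7% formaldehyde, permeabilised, and labelled for phospho-histone H3 and nuclei; images are scored by cell cycle analysis and fitted bidirectionally relative to DMSO.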

[7] = APR_HepG2_MitoMembPot_24hr: Apredica 24-hour HepG2 Assay for Mitochondrial Membrane Potential (AID 2282911); details: imaging, actives raise or lower the signal
In short: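 Cells are dosed for 24 hr across 0.39 to 200 uM with solvent held at 0.5% DMSO. They are then stained with 250 nM MitoTracker Red CMXRos for 30 min, fixed in 3.7% formaldehyde and imaged.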

[8] = APR_HepG2_MitoMass_24hr: Apredica 24-hour HepG2 Assay for Mitochondrial Mass (AID 2282912); details: high-content imaging, actives raise or lower the signal
In short: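 The liver line HepG2 was dosed in duplicate across a 0.39–200 uM series, with final DMSO held at 0.5% v/v, and harvested at 24 hr. High-content imaging measured mitochondrial dye staining.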

[9] = APR_HepG2_CellCycleArrest_72hr: Apredica 72-hour HepG2 Assay for Cell Cycle Arrest (AID 2282914); details: high-content imaging, actives raise or lower the signal
In short: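 Read-out is Hoechst-stained nuclear DNA content measured by automated fluorescence imaging (20x, six images per well), fitted in both directions relative to DMSO. Human HepG2 liver cells received 0.39–200 uM compound for 72 hr at 0.5% v/v DMSO.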

[10] = APR_HepG2_p53Act_24hr: Apredica 24-hour HepG2 Assay for p53 Activation (AID 2282913); details: high-content imaging, actives raise or lower the signal;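 also: p53 protein immunofluorescence averaged per cell in HepG2 with Hoechst nuclei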
In short: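 Human HepG2 liver cells; 24 hr cpd treatment, 0.39–200 uM, 0.5% DMSO final. Fixed in 3.7% formaldehyde, permeabilized with 0.5% Triton X-100, stained with anti-p53/Cy5 plus Hoechst 33342. Six images per well at 20x; gain or loss vs DMSO.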

Measured: AC50

CCOP(=S)(Oc1ccc([N+](=O)[O-])cc1)c1ccccc1 (configuration not stated)
active: [4] 41.1 µM
not listed: [10]
inactive: all other assays above

Cc1ccc([N+](=O)[O-])cc1C
not listed: [10]
inactive: all other assays above

CCC(C)(C)c1ccc(O)cc1
active: [1] 2.14 µM | [4] 109 µM | [6] 107 µM | [7] 100 µM | [10] 109 µM | [9] 108 µM
inactive: [2] | [3] | [5] | [8]

O=[N+]([O-])c1ccc(Cl)c(Cl)c1
not listed: [10]
inactive: all other assays above

CC(Cc1ccc(OCC(=O)O)cc1)NCC(O)c1csc(C(F)(F)F)n1 (configuration not stated)
inactive: all assays above

ClC(Cl)(Cl)c1ccccc1
inactive: all assays above

CCOc1ccc(C(C)(C)COCc2cccc(Oc3ccccc3)c2)cc1
active: [9] 85.5 µM
inactive: all other assays above

CCCCCCCc1ccc(O)cc1
active: [1] 0.402 µM
not listed: [10]
inactive: all other assays above

CC(Cl)(Cl)C(=O)O
not listed: [10]
inactive: all other assays above

CCCCN(CCCC)N=O
inactive: all assays above

CCC1(c2ccccc2)C(=O)N=C(O)NC1=O (configuration not stated)
inactive: all assays above

CCOP(=S)(OCC)SCSCC
active: [1] 19.7 µM | [2] 114 µM | [9] 111 µM
not listed: [10]
inactive: all other assays above

O=P(Oc1ccccc1)(Oc1ccccc1)Oc1ccccc1
active: [2] 83.5 µM | [4] 63.2 µM | [5] 83 µM | [6] 67.5 µM | [10] 67.6 µM | [9] 75.5 µM
inactive: [1] | [3] | [7] | [8]

O=C(O)C1C(C(=O)O)C2(Cl)C(Cl)=C(Cl)C1(Cl)C2(Cl)Cl (configuration not stated)
inactive: all assays above

c1nc[nH]n1
inactive: all assays above

ClC1=C(Cl)C2(Cl)C3C(Cl)C(Cl)CC3C1(Cl)C2(Cl)Cl (configuration not stated)
inactive: [1] | [3] | [7] | [9]
active: [2] 27.8 µM | [4] 69.4 µM | [5] 156 µM | [6] 65.1 µM | [8] 48.9 µM | [10] 82.6 µM

c1cc2c3c(cccc3c1)CC2
inactive: all assays above

CCOS(=O)(=O)OCC
inactive: all assays above

CCCCc1ccccc1
not listed: [10]
inactive: all other assays above

CCN(CC)c1ccccc1
inactive: all assays above

OCC1CO1 (configuration not stated)
inactive: all assays above

CCCCN(CCCC)SN(C)C(=O)Oc1cccc2c1OC(C)(C)C2
active: [2] 48.4 µM | [4] 98 µM | [6] 79.2 µM | [8] 92.7 µM | [9] 23.3 µM
inactive: [1] | [3] | [5] | [7]
